The source of these data is the supplement of paper PMC9446081.

Holding throughout (test): relative enzymatic activity vs untreated control (fraction); higher = less inhibition
Holding throughout (settings): 100 µM; incubation time: 2 h at 37 C

One assay deals with DNA gyrase. The procedure: (§1)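 In vitro enzymatic inhibition assays (ProFoldin kits) for 12 purified essential E. coli enzymes or complexes, each treated with 218 active antibacterial compounds at 100 µM for 2 h at 37°C. Read-outs were fluorescence or absorbance (phosphate detection, dye binding), converted to activity via standard curves and expressed relative to untreated DMSO controls.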

A further assay deals with DNA helicase (UniProt P0ACB1). The procedure: as §1
Another assay concerns the target DNA ligase (UniProt B1XA82). As for the experimental part:
as §1

A further assay has as its target DNA polymerase (UniProt P10443). As for the experimental part:
as §1

The next assay addresses DNA primase (UniProt P0ABS7). As for the experimental part:
as §1

In another assay the target is GlmU (UniProt A7ZTU1). The procedure:
as §1

A further assay concerns the target Guanlyate kinase (UniProt Q0TBG1). The procedure:
as §1

The next assay deals with MurA (UniProt Q3YX52). The procedure:
as §1

In the next assay the target is T1, MurD (UniProt P14900).
T1 sequence (whole entry): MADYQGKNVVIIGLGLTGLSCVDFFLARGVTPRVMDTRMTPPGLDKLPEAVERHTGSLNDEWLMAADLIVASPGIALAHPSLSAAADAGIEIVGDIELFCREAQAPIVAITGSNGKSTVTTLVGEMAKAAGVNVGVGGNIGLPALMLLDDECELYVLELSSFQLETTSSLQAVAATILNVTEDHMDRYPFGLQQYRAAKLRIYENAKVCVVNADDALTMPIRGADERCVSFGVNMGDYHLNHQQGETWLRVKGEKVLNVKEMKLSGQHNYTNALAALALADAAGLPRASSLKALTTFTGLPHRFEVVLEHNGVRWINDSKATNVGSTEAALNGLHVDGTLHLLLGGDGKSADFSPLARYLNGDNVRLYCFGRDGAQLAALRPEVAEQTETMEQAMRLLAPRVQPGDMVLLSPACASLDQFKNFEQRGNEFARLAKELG
As for the experimental part:
as §1

Another assay deals with T2, MurF (UniProt P11880).
T2 sequence (whole entry): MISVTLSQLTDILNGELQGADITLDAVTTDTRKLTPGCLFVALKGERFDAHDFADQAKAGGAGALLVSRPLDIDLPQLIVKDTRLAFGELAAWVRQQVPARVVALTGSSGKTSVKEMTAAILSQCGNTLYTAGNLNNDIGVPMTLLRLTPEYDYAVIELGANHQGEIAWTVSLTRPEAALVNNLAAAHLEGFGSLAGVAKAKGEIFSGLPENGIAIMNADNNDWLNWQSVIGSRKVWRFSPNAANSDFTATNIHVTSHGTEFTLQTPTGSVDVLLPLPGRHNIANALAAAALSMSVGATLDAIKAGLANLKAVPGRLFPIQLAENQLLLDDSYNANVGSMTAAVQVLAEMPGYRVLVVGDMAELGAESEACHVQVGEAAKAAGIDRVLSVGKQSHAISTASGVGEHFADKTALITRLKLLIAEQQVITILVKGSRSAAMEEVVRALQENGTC
The procedure: as §1

The test system of the next assay is RNA polymerase. As for the experimental part: as §1

Molecules are shown by their SMILES. ± gives the standard deviation of the averaged measurements. A value given as a limit tells only on which side of the number the result lay.

Sequence of DNA ligase (B1XA82 whole entry): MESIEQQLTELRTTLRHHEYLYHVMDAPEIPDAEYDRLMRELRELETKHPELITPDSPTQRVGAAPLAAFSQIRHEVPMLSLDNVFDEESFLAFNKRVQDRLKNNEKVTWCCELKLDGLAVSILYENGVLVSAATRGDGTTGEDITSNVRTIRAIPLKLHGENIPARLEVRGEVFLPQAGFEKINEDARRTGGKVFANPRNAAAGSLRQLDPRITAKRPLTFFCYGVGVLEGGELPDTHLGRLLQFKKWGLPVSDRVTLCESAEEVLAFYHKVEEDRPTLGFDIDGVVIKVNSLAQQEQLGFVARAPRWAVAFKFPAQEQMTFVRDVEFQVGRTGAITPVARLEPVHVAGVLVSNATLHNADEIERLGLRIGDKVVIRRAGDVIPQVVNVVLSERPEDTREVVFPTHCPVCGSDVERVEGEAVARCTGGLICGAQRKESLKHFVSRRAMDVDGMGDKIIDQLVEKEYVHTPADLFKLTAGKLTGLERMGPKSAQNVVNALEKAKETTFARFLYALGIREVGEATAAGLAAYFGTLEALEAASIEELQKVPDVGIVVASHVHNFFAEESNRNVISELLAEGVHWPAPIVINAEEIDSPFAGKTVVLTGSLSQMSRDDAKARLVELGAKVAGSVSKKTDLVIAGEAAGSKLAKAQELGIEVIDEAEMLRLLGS
Sequence of DNA helicase (P0ACB1 whole entry): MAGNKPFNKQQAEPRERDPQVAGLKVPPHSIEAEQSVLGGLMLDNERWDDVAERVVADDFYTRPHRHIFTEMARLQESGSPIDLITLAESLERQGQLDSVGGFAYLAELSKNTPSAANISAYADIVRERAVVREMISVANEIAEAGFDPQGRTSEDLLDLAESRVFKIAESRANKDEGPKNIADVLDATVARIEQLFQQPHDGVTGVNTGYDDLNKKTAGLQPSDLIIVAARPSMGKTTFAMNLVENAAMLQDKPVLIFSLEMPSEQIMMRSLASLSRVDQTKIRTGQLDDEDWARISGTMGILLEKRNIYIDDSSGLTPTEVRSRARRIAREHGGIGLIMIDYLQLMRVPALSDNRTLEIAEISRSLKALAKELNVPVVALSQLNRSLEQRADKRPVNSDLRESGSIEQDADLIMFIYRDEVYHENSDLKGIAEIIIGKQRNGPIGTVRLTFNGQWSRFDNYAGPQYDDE
Sequence of MurA (Q3YX52 whole entry): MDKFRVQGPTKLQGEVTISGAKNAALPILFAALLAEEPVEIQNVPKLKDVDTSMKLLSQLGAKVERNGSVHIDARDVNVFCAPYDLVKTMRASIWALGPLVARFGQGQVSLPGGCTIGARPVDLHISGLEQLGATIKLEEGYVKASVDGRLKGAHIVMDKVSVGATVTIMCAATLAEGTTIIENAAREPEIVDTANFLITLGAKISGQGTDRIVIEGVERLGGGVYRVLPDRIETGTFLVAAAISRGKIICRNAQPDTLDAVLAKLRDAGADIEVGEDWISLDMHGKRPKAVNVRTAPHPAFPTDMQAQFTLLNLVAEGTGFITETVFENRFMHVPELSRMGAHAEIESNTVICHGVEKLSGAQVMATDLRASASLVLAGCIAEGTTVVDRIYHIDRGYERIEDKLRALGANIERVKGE
Sequence of DNA polymerase (P10443 whole entry): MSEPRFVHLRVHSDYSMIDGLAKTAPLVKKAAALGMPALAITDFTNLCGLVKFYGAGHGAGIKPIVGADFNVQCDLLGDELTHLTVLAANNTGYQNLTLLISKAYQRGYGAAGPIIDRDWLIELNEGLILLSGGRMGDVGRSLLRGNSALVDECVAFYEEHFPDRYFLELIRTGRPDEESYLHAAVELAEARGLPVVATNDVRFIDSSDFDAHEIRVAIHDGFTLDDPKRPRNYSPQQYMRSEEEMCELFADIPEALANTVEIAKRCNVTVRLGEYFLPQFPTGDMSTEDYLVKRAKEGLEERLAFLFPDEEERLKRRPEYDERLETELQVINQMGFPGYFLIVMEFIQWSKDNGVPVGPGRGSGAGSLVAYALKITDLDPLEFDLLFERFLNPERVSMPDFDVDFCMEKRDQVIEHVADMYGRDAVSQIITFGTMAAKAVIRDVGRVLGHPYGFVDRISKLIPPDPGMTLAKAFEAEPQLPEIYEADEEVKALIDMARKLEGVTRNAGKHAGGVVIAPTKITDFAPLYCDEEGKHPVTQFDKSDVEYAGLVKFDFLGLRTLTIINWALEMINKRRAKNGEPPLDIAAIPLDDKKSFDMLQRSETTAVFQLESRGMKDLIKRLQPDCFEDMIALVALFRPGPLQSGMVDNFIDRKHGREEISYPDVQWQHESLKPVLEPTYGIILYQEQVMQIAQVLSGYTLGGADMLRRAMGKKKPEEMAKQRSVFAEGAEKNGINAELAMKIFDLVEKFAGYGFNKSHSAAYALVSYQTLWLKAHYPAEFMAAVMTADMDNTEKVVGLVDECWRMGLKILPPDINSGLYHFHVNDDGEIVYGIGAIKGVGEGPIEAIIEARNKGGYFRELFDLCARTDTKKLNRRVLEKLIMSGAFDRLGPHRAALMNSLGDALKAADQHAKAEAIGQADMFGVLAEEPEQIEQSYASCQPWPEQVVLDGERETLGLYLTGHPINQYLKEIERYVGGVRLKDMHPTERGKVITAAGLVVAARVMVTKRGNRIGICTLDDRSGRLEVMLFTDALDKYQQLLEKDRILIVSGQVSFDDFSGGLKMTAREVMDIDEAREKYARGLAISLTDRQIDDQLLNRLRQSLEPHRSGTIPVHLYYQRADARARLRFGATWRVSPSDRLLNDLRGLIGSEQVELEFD
Sequence of DNA primase (P0ABS7 whole entry): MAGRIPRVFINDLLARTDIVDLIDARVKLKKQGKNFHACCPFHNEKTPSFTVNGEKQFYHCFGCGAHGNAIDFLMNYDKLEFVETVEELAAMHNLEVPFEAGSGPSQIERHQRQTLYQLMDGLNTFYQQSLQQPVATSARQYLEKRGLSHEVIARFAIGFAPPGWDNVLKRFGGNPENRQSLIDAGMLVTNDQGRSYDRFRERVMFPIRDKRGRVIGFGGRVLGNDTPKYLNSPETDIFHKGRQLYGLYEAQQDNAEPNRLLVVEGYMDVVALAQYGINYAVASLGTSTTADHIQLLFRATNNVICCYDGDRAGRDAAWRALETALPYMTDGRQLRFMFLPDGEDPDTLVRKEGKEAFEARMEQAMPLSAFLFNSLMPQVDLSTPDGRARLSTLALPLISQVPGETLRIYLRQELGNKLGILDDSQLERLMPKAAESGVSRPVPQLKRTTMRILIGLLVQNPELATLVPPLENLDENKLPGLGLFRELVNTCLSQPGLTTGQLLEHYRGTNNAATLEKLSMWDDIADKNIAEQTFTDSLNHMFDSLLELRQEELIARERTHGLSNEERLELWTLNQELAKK
Sequence of GlmU (A7ZTU1 whole entry, looked up): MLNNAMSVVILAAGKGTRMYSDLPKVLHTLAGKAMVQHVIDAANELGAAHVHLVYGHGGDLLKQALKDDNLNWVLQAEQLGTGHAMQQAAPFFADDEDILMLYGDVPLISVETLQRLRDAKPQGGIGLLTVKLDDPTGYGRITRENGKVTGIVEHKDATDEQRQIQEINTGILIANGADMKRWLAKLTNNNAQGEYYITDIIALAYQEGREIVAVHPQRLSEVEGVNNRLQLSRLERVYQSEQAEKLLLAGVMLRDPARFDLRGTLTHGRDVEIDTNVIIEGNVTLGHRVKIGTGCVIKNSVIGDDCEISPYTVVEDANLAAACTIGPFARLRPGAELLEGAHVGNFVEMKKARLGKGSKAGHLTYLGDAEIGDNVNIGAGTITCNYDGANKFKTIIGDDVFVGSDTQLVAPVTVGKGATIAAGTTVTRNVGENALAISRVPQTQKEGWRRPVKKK
Sequence of Guanlyate kinase (Q0TBG1 whole entry): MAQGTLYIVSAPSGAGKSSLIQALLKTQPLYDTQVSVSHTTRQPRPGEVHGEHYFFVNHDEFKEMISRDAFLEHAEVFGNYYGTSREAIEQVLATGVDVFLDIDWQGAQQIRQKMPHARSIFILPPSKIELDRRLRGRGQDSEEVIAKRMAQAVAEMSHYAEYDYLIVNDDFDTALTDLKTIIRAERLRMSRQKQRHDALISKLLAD

Consider `COC1=C(OC)C(=O)C(CCCCCCCCCC[P+](c2ccccc2)(c2ccccc2)c2ccccc2)=C(C)C1=O`, for which the relative enzymatic activity with DNA gyrase was not above 0; with DNA helicase it was 0.0205 ± 0.0027; with DNA ligase, 0.705 ± 0.021; with DNA polymerase it was 0.0027 ± 0.0017; with DNA primase, not above 0; with GlmU it was 0.155 ± 0.019. The relative enzymatic activity is not above 0 with Guanlyate kinase; 0.021 ± 0.0015 with MurA; 0.162 ± 0.074 in the assay with MurD; 0.211 ± 0.023 with MurF; 0.0008799 ± 4.6e-06 in the assay with RNA polymerase.
Consider `CON=C(C(=O)NC1C(=O)N2C(C(=O)O)=C(C[N+]3(C)CCCC3)CSC12)c1csc(N)n1.[Cl-]` (configuration not stated), for which the relative enzymatic activity with DNA gyrase stood at 0.384 ± 0.0047; with DNA helicase, 0.431 ± 0.059; with DNA ligase, 1.345 ± 0.0088; in the assay with DNA polymerase it was 1.28 ± 0.35; with DNA primase, 0.724 ± 0.23; with GlmU it was 0.969 ± 0.022. For the same compound, the relative enzymatic activity in the assay with Guanlyate kinase is 1.02 ± 0.026; with MurA it was 0.222 ± 0.0031; with MurD, 0.568 ± 0.37; with MurF, 0.962 ± 0.17; in the assay with RNA polymerase, 0.897 ± 0.023.
As to `CCC=C(C(=O)NC1C(=O)N2C(C(=O)OCOC(=O)C(C)(C)C)=C(COC(N)=O)CSC12)c1csc(N)n1.Cl` (configuration not stated), the relative enzymatic activity with DNA gyrase was found to be 0.924 ± 0.071; with DNA helicase, 0.354 ± 0.016; with DNA ligase it was 0.883 ± 0.11; with DNA polymerase, 1.17 ± 0.27; in the assay with DNA primase it was 0.907 ± 0.088; with GlmU, 0.939 ± 0.024. Besides, the relative enzymatic activity stood at 1.02 ± 0.098 with Guanlyate kinase; 0.293 ± 0.18 with MurA; 0.576 ± 0.37 with MurD; 0.941 ± 0.21 with MurF; 0.977 ± 0.094 in the assay on RNA polymerase.
Take `CO/N=C(\C(=O)N[C@@H]1C(=O)N2C(C(=O)O)=C(C[n+]3ccn4ncccc43)CS[C@H]12)c1nsc(N)n1`: the relative enzymatic activity in the assay on DNA gyrase came out at 0.675 ± 0.49; with DNA helicase, 0.625 ± 0.3; with DNA ligase, 0.891 ± 0.17; with DNA polymerase, 1.14 ± 0.26; in the assay with DNA primase, 0.77 ± 0.018; with GlmU, 0.999 ± 0.0029. Besides, the relative enzymatic activity with Guanlyate kinase was found to be 0.949 ± 0.069; with MurA it was 0.305 ± 0.13; with MurD, 0.591 ± 0.38; with MurF it was 0.909 ± 0.24; with RNA polymerase, 0.8278 ± 0.0046.
In the case of `COC(=O)N/N=C/c1ccc([N+](=O)[O-])o1`, the relative enzymatic activity in the assay on DNA gyrase came out at 0.742 ± 0.39; in the assay with DNA helicase, 0.508 ± 0.072; with DNA ligase, 0.9684 ± 0.0075; with DNA polymerase, 0.516 ± 0.72; with DNA primase it was 0.841 ± 0.017; in the assay with GlmU, 1.02 ± 0.019. In addition, the relative enzymatic activity with Guanlyate kinase stood at 0.942 ± 0.11; with MurA it was 0.255 ± 0.17; in the assay with MurD it was 0.636 ± 0.45; with MurF it was 0.961 ± 0.21; in the assay with RNA polymerase, 0.918 ± 0.14.
Consider `COC1(NC(=O)CSCC#N)C(=O)N2C(C(=O)[O-])=C(CSc3nnnn3C)CSC21.[Na+]` (configuration not stated), for which the relative enzymatic activity with DNA gyrase worked out at 0.762 ± 0.27; with DNA helicase it was 0.259 ± 0.32; with DNA ligase it was 1.42 ± 0.28; with DNA polymerase it was 1.16 ± 0.3; with DNA primase, 0.669 ± 0.18; with GlmU, 1.12 ± 0.035. Further, the relative enzymatic activity with Guanlyate kinase worked out at 0.746 ± 0.076; in the assay with MurA it was 0.167 ± 0.022; with MurD, 0.706 ± 0.47; with MurF, 1.01 ± 0.2; in the assay on RNA polymerase, 0.839 ± 0.031.
Take `CN1CCN(c2c(F)cc3c(=O)c(C(=O)O)cn4c3c2OCN4C)CC1`: the relative enzymatic activity in the assay with DNA gyrase amounted to 0.115 ± 0.16; with DNA helicase, 0.53713 ± 0.00022; with DNA ligase, 0.908 ± 0.041; in the assay with DNA polymerase, 1.17 ± 0.21; with DNA primase, 0.86 ± 0.01; with GlmU, 0.97 ± 0.023. The relative enzymatic activity came out at 0.958 ± 0.14 with Guanlyate kinase; 0.585 ± 0.19 with MurA; 0.624 ± 0.43 with MurD; 1.17 ± 0.022 in the assay with MurF; 0.816 ± 0.086 with RNA polymerase.
`CCCC[P+](CCCC)(CCCC)Cc1ccc(NC(=O)[C@@H](Cc2ccc3ccccc3c2)N=C(NC2CCCCC2)NC2CCCCC2)cc1`: the relative enzymatic activity was 0.0368 ± 0.052 in the assay on DNA gyrase; 0.0252 ± 0.0031 with DNA helicase; 0.897 ± 0.14 with DNA ligase; 0.636 ± 0.1 with DNA polymerase; 0.576 ± 0.037 with DNA primase; 0.139 ± 0.0022 with GlmU. Moreover, the relative enzymatic activity stood at 0.245 ± 0.019 in the assay with Guanlyate kinase; 0.0381 ± 0.0081 in the assay with MurA; 0.092 ± 0.023 with MurD; 0.108 ± 0.018 with MurF; 0.2596 ± 0.002 with RNA polymerase.
In the case of `CN[C@@H]1[C@H](O)[C@H](NC)[C@H]2O[C@@]3(O)C(=O)C[C@@H](C)O[C@H]3O[C@@H]2[C@H]1O`, the relative enzymatic activity is 0.826 ± 0.36 in the assay on DNA gyrase; 0.508 ± 0.2 in the assay with DNA helicase; 1.12 ± 0.086 in the assay with DNA ligase; 1.09 ± 0.072 in the assay with DNA polymerase; 0.8044 ± 0.0019 with DNA primase; 1 ± 0.033 with GlmU. The relative enzymatic activity amounted to 1.06 ± 0.05 with Guanlyate kinase; 0.601 ± 0.16 with MurA; 0.624 ± 0.44 with MurD; 1.16 ± 0.02 with MurF; 0.91 ± 0.14 in the assay with RNA polymerase.
Regarding `CCn1cc(C(=O)O)c(=O)c2cc(F)c(N3CCN(C(=S)Nc4cc(C(F)(F)F)ccc4Cl)CC3)cc21`, the relative enzymatic activity was found to be 0.0352 ± 0.05 in the assay on DNA gyrase; 0.303 ± 0.029 in the assay with DNA helicase; 0.85 ± 0.036 with DNA ligase; 0.51 ± 0.72 with DNA polymerase; 1.49 ± 0.75 with DNA primase; 1.03 ± 0.024 in the assay with GlmU. In addition, the relative enzymatic activity is 0.915 ± 0.081 with Guanlyate kinase; 0.654 ± 0.18 with MurA; 0.629 ± 0.41 in the assay with MurD; 0.996 ± 0.24 with MurF; 1.17 ± 0.075 in the assay with RNA polymerase.
With `COC1(NC(=O)C(C(=O)[O-])c2ccc(O)cc2)C(=O)N2C(C(=O)[O-])=C(CSc3nnnn3C)COC21.[Na+].[Na+]` (configuration not stated), the relative enzymatic activity worked out at 1.04 ± 0.15 with DNA gyrase; 0.607 ± 0.17 with DNA helicase; 1.25 ± 0.16 with DNA ligase; 1.27 ± 0.34 with DNA polymerase; 0.693 ± 0.17 with DNA primase; 0.998 ± 0.085 with GlmU. The relative enzymatic activity with Guanlyate kinase was determined as 1.02 ± 0.11; in the assay with MurA, 0.069 ± 0.017; in the assay with MurD it was 0.584 ± 0.39; in the assay with MurF, 0.913 ± 0.23; with RNA polymerase, 0.848 ± 0.071.
For `Cl.Cl.N=C(NCCCCCCNC(=N)NC(=N)Nc1ccc(Cl)cc1)NC(=N)Nc1ccc(Cl)cc1`, the relative enzymatic activity with DNA gyrase turned out to be 0.0297 ± 0.042; with DNA helicase it was 0.0449 ± 0.0094; with DNA ligase it was 0.488 ± 0.68; with DNA polymerase, 0.365 ± 0.03; with DNA primase, 0.306 ± 0.046; in the assay with GlmU it was 0.9017 ± 0.0055. Further, the relative enzymatic activity with Guanlyate kinase worked out at 0.341 ± 0.043; in the assay with MurA it was 0.108 ± 0.015; with MurD it was 0.545 ± 0.35; in the assay with MurF, 0.871 ± 0.16; in the assay with RNA polymerase it was 0.0331 ± 0.011.
